Publication PMC5540273 (PLoS ONE, 2017)

System: DDR2
Conditions: concentration: 1 μM, replicates: in singlicate; n = 1
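Note: KINOMEscan kinase panel screen.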

| SMILES | %Inh [%] |
| --- | --- |
| CCc1ccc(-c2ccc3c(c2)-c2nn(C)cc2S(=O)(=O)N3C)cc1 | 41 |
| Nc1n[nH]c2ncc(-c3ccccc3)cc12 [SB-517081] | 23 |
| Cc1nc(N(C)[C@H]2CN(C(=O)CC#N)CC[C@H]2C)c2cc[nH]c2n1 | 2 |
| COc1ccc(-c2coc3ccc(-c4nnc(SCc5cccc(C#N)c5)o4)cc23)cc1 | 3 |
| CCC(=O)c1c(-c2ccccc2)c2cc(Cl)ccc2c(=O)n1Cc1cc(S(C)(=O)=O)n(CCC(C)(C)O)n1 | 0 |
| COc1cc2ncn(-c3cc(OCc4ccncc4)c(C(N)=O)s3)c2cc1OC [GSK336313] | 0 |
| Nc1nccc2scc(-c3ccc4c(c3)CCN4C(=O)Cc3ccccc3)c12 [GSK2576924] | 3 |
| COC(=O)c1c(-c2ccccc2)c2cc(Br)ccc2c(=O)n1Cc1ccc(S(C)(=O)=O)cc1 | 17 |
| CCCC(=O)Nc1n[nH]c2ncc(-c3cccc4ccccc34)cc12 [SB-642057] | 0 |
| O=C1NC(=O)C(c2ccccc2)=C1Nc1cccc(O)c1 [SB-390534] | 0 |
| Cc1nn2c(=O)cc(N3CCOCC3)nc2n1Cc1cccc(Cl)c1Cl [GSK2342769] | 0 |
| C[C@@H]1CC[C@H](C(=O)NC2CCCCC2)CN1c1cc(-c2ccc3c(N)n[nH]c3c2)nc(N)n1 [GSK2291363] | 3 |
| Nc1ncnc2c1ncn2-c1cccc2ccccc12 [SKF-97184] | 59 |
| COc1cc2ncn(-c3cc(OCc4ccncc4Br)c(C(N)=O)s3)c2cc1OC [GW854278] | 0 |
| COc1cc2ncn(-c3cc(OCCCc4ccccc4)c(C(N)=O)s3)c2cc1OC [GSK205189] | 3 |
| O=C(Nc1n[nH]c2nc(-c3ccccc3)c(Cl)cc12)C1CC1 [SB-734909] | 18 |
| COc1ccc(-c2cc3c(C)nc(N)nc3n([C@H]3CC[C@H](OCCO)CC3)c2=O)cn1 | 0 |
| CCC(=O)c1c(-c2ccccc2)c2cc(Cl)ccc2c(=O)n1Cc1ccc(C(=O)O)cc1 | 34 |
| Cc1nnc(-c2ccc(C)c(-c3ccc(C(=O)O)cc3)c2)o1 [GW608005] | 1 |

| SMILES | %Inh [%] |
| --- | --- |
| Cc1ccccc1COc1cc(-n2cnc3cc(Cl)ccc32)sc1C(N)=O [GW813349] | 1 |
| Cc1ccc(Oc2ccc(Nc3ncnc4cc[nH]c34)cc2C)cn1 | 0 |
| CCCNC(=O)Nc1ccc(Oc2ncnc3ccn(C)c23)cc1 | 8 |
| COc1cc(Nc2nccc(N3CCC(NC(=O)C4COc5ccccc5O4)C3)n2)cc(OC)c1OC (centres unmarked) [GSK1379761] | 61 |
| COc1cc2ncn(-c3cc(OCc4ccc(S(C)(=O)=O)cc4)c(C(N)=O)s3)c2cc1OC [GW869979] | 2 |
| COc1cc(Nc2ccnc3ccc(C(F)(F)F)cc23)cc(OC)c1OC [GW577382] | 23 |
| O=C(Nc1n[nH]c2cc(-c3ccccc3F)ccc12)C1CC1 [SB-733371] | 6 |
| COC(=O)c1c(-c2ccccc2)c2cc(C)ccc2c(=O)n1Cc1ccccc1 | 33 |
| FC(F)(F)c1ccc(-c2ncn(CCCN3CCOCC3)c2-c2ccncc2)cc1 [SB-217780] | 0 |
| Cl.NS(=O)(=O)c1cccc(Nc2cc(-c3ccc(F)cc3)n[nH]2)c1 [GW824645] | 45 |
| COc1cccc(C2=C(N(C)c3ccccc3)C(=O)NC2=O)c1 [SB-334865] | 22 |
| Cn1c(=O)c(F)c(Nc2ccc(I)cc2F)c2c(=O)n(OC[C@H](O)CO)cnc21 | 25 |
| Fc1cccc(CSc2nnc(-c3ccc4c(c3)CCO4)o2)c1 | 16 |
| Nc1ncnc2c1ncn2-c1cccc(F)c1 [SKF-97560] | 30 |
| COc1cc(OC)cc(-c2cc3cnc(N)nc3nc2NC(=O)NC(C)(C)C)c1 | 11 |
| CCc1nc(-c2cccc(C)c2)c(-c2ccncc2)s1 | 17 |
| COc1ccc(Nc2nccc(N3CCC(NS(=O)(=O)c4ccc(NC(C)=O)cc4)C3)n2)cc1 (centres unmarked) [GSK1379729] | 26 |
| COc1ccc(-n2cnc3c(N)ncnc32)cc1 [SKF-97236] | 0 |

System: T1, DLK
T1 construct: gene MAP3K12
Conditions: concentration: 1 μM, replicates: in singlicate; n = 1

| SMILES | %Inh [%] |
| --- | --- |
| CCc1ccc(-c2ccc3c(c2)-c2nn(C)cc2S(=O)(=O)N3C)cc1 | 0 |
| Nc1n[nH]c2ncc(-c3ccccc3)cc12 [SB-517081] | 27 |
| Cc1nc(N(C)[C@H]2CN(C(=O)CC#N)CC[C@H]2C)c2cc[nH]c2n1 | 0 |
| COc1ccc(-c2coc3ccc(-c4nnc(SCc5cccc(C#N)c5)o4)cc23)cc1 | 1 |
| CCC(=O)c1c(-c2ccccc2)c2cc(Cl)ccc2c(=O)n1Cc1cc(S(C)(=O)=O)n(CCC(C)(C)O)n1 | 0 |
| COc1cc2ncn(-c3cc(OCc4ccncc4)c(C(N)=O)s3)c2cc1OC [GSK336313] | 0 |
| Nc1nccc2scc(-c3ccc4c(c3)CCN4C(=O)Cc3ccccc3)c12 [GSK2576924] | 7 |
| COC(=O)c1c(-c2ccccc2)c2cc(Br)ccc2c(=O)n1Cc1ccc(S(C)(=O)=O)cc1 | 0 |
| CCCC(=O)Nc1n[nH]c2ncc(-c3cccc4ccccc34)cc12 [SB-642057] | 0 |
| O=C1NC(=O)C(c2ccccc2)=C1Nc1cccc(O)c1 [SB-390534] | 0 |
| Cc1nn2c(=O)cc(N3CCOCC3)nc2n1Cc1cccc(Cl)c1Cl [GSK2342769] | 12 |
| C[C@@H]1CC[C@H](C(=O)NC2CCCCC2)CN1c1cc(-c2ccc3c(N)n[nH]c3c2)nc(N)n1 [GSK2291363] | 31 |
| Nc1ncnc2c1ncn2-c1cccc2ccccc12 [SKF-97184] | 0 |
| COc1cc2ncn(-c3cc(OCc4ccncc4Br)c(C(N)=O)s3)c2cc1OC [GW854278] | 12 |
| COc1cc2ncn(-c3cc(OCCCc4ccccc4)c(C(N)=O)s3)c2cc1OC [GSK205189] | 0 |
| O=C(Nc1n[nH]c2nc(-c3ccccc3)c(Cl)cc12)C1CC1 [SB-734909] | 22 |
| COc1ccc(-c2cc3c(C)nc(N)nc3n([C@H]3CC[C@H](OCCO)CC3)c2=O)cn1 | 0 |
| CCC(=O)c1c(-c2ccccc2)c2cc(Cl)ccc2c(=O)n1Cc1ccc(C(=O)O)cc1 | 0 |
| Cc1nnc(-c2ccc(C)c(-c3ccc(C(=O)O)cc3)c2)o1 [GW608005] | 21 |

| SMILES | %Inh [%] |
| --- | --- |
| Cc1ccccc1COc1cc(-n2cnc3cc(Cl)ccc32)sc1C(N)=O [GW813349] | 0 |
| Cc1ccc(Oc2ccc(Nc3ncnc4cc[nH]c34)cc2C)cn1 | 22 |
| CCCNC(=O)Nc1ccc(Oc2ncnc3ccn(C)c23)cc1 | 0 |
| COc1cc(Nc2nccc(N3CCC(NC(=O)C4COc5ccccc5O4)C3)n2)cc(OC)c1OC (centres unmarked) [GSK1379761] | 60 |
| COc1cc2ncn(-c3cc(OCc4ccc(S(C)(=O)=O)cc4)c(C(N)=O)s3)c2cc1OC [GW869979] | 13 |
| COc1cc(Nc2ccnc3ccc(C(F)(F)F)cc23)cc(OC)c1OC [GW577382] | 32 |
| O=C(Nc1n[nH]c2cc(-c3ccccc3F)ccc12)C1CC1 [SB-733371] | 0 |
| COC(=O)c1c(-c2ccccc2)c2cc(C)ccc2c(=O)n1Cc1ccccc1 | 0 |
| FC(F)(F)c1ccc(-c2ncn(CCCN3CCOCC3)c2-c2ccncc2)cc1 [SB-217780] | 0 |
| Cl.NS(=O)(=O)c1cccc(Nc2cc(-c3ccc(F)cc3)n[nH]2)c1 [GW824645] | 0 |
| COc1cccc(C2=C(N(C)c3ccccc3)C(=O)NC2=O)c1 [SB-334865] | 4 |
| Cn1c(=O)c(F)c(Nc2ccc(I)cc2F)c2c(=O)n(OC[C@H](O)CO)cnc21 | 0 |
| Fc1cccc(CSc2nnc(-c3ccc4c(c3)CCO4)o2)c1 | 0 |
| Nc1ncnc2c1ncn2-c1cccc(F)c1 [SKF-97560] | 19 |
| COc1cc(OC)cc(-c2cc3cnc(N)nc3nc2NC(=O)NC(C)(C)C)c1 | 4 |
| CCc1nc(-c2cccc(C)c2)c(-c2ccncc2)s1 | 0 |
| COc1ccc(Nc2nccc(N3CCC(NS(=O)(=O)c4ccc(NC(C)=O)cc4)C3)n2)cc1 (centres unmarked) [GSK1379729] | 23 |
| COc1ccc(-n2cnc3c(N)ncnc32)cc1 [SKF-97236] | 0 |
